Nine compounds from PubChem BioAssay (NCATS) can be followed below.

Structures are written as SMILES. Inconclusive results are not listed. Where a call stands in place of a potency, no number is given. Calls of active or inactive are those of the source. Calls follow the shape of the dose curve; as a rule, active = well fitted inhibition curve with a large enough effect; inconclusive = small, poorly fitted or top-dose-only effect; inactive = no such curve, though single readings can be large or run the other way.

A short description of this assay: Primary qHTS for small molecule stabilizers of the endoplasmic reticulum resident proteome: Secreted ER Calcium Modulated Protein (SERCaMP) assay (AID 1508630). The conditions noted are these: SH-SY5Y GLuc-SERCaMP (Gaussia luciferase released on ER calcium loss) secretion, thapsigargin, luminescence; series mostly up to 38.4 µM. In short, it runs like this:
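GLuc-SERCaMP-expressing SH-SY5Y cells, pretreated 16 h with compound, are challenged with thapsigargin to empty ER calcium stores; after 4 h, coelenterazine is added directly to the medium and luminescence is imaged.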
Consider `O=C(Nc1ccncc1)c1cc([N+](=O)[O-])ccc1Cl`, for which the Potency result was “inactive”.

For `COC(=O)Nc1nc2ccc(C(=O)C3CC3)cc2[nH]1`, the Potency entry was “inactive”.

For the compound `CCCSc1ccc2nc(NC(=O)OC)[nH]c2c1`, the Potency result was “inactive”.

Regarding `C#C[C@]1(O)CC[C@H]2[C@@H]3CCc4cc(O)ccc4[C@H]3CC[C@@]21C`, the Potency entry was “inactive”.

On to `Oc1c(Br)cc(Br)c2cccnc12`, for which the Potency entry is “inactive”.

For `C=CCc1cccc(/C=N/NC(=O)CN2CCN(Cc3ccccc3)CC2)c1O`, the Potency result was “inactive”.

On to `CC1(C)C[C@@H]1C(=O)N/C(=C\CCCCSC[C@H](N)C(=O)O)C(=O)O`, for which the Potency result was “inactive”.

On to `N[C@H](CCCP(=O)(O)O)C(=O)O`, for which the Potency result is “inactive”.

For the compound `COC(=O)c1nc(Cl)c(Cl)nc1N`, the Potency entry is “inactive”.
